These results are taken from PubChem BioAssay (NCI).

Common to all, as to experiment: NCI-60 one-dose screen, 48 h (100 = growth as untreated, 0 = no growth, -100 = all killed)
Settings in all cases: 10 µM unless noted

Test [1] concerns NCI-H23 lung.
Test [2] concerns NCI-H226 lung.
The subject of test [3] is NCI-H322M lung.
In test [4] the test system is HOP-62 NSCLC.
For test [5], the system named is NCI-H460 lung.
The test system of test [6] is HOP-92 NSCLC.
For test [7], the system named is NCI-H522 lung.
Test [8] relates to A549/ATCC NSCLC.
For test [9], the system named is 786-0 renal.
For test [10], the system named is COLO 205 colon.
Test [11] deals with DU-145 prostate.
Test [12] has as its system K-562 leukemia.
For test [13], the system named is MALME-3M melanoma.
Test [14] concerns MDA-MB-231 breast.
For test [15], the system named is RXF 393 renal.
Test [16] concerns SF-268 CNS.
Test [17] relates to SF-295 CNS.
In test [18] the test system is SF-539 CNS.
Test [19] relates to UACC-257 melanoma.
The subject of test [20] is M14 melanoma.

Molecules are shown by their SMILES. Several values for one entry are separate records, joined by “and”; a condition that tells them apart may be missing. Equal entries are not always repeated. About 83,000 compounds went through this panel and 20% of them were active in at least one assay; those are over-represented in the sample as a whole.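 Each cell line was grown in a 96-well plate and treated with one concentration of compound for 48 hours. Values below 10 were considered active.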 Activity calls are given as the source filed them.

For the compound `COc1ccc(C(C#N)C(C)=O)cc1` (stereo unspecified), the growth in test [1] is 97.9% (inactive); in [2], 99.9% (inactive); in [3], 135% (inactive); in [4] it was 98.8% (inactive); in [5], 102% (inactive); in test [6], 111% (inactive). The growth in [7] is 82.5% (inactive); in [8], 101% (inactive); in [9], 107% (inactive); in [10], 106% (inactive); in test [11], 92.6% (inactive); in test [12], 104% (inactive). Also, the growth in test [13] was 108% (inactive); in [14] it was 116% (inactive); in test [15], 111% (inactive); in test [16] it was 88.9% (inactive); in test [17] it was 107% (inactive); in test [18], 103% (inactive). For the same compound, the results for the growth in test [19] and in test [20] were 93% (inactive) and 101% (inactive), respectively.

With `Cn1cc(-c2csc(-c3cn(CCCCN4CCOCC4)c4ccc(F)cc34)n2)c2cccnc21`, the growth in test [1] was 80.3% (inactive); in test [2], 60.2% (inactive); in test [3], 84.3% (inactive); in [4] it was 85.6% (inactive); in test [5] it was 93.5% (inactive); in test [6], 52.8% (inactive). Further, the growth in test [7] is 57.2% (inactive); in test [8], 75.1% (inactive); in test [9], 63.2% (inactive); in test [10] it was 65.9% (inactive); in test [11], 100% (inactive); in test [12], -49.7% (active). Also, the growth in [13] was -60.3% (active); in test [14] it was 35.2% (inactive); in [15], 16.3% (inactive); in [16], 63% (inactive); in [17], 50.8% (inactive); in test [18] it was 69.7% (inactive). For the same compound, the figures for the growth in test [19] and in [20] were -45.1% (active) and -53.9% (active), respectively.

As for `Cc1nc2ccccc2c(=O)n1-c1ccccc1F`, the growth in test [1] is 100% (inactive); in test [2] it was 96.6% (inactive); in test [3] it was 111% (inactive); in [4] it was 81.6% (inactive); in test [5], 105% (inactive); in test [6] it was 87.5% (inactive). The growth was 88.1% (inactive) in [7]; 76.2% (inactive) in test [8]; 103% (inactive) in test [9]; 98.3% (inactive) in test [10]; 109% (inactive) in test [11]; 104% (inactive) in [12]. Besides, the growth was 112% (inactive) in [13]; 107% (inactive) in test [14]; 96.5% (inactive) in [15]; 100% (inactive) in test [16]; 98.3% (inactive) in test [17]; 95.4% (inactive) in test [18]. Besides, the growth in test [19] was 77% (inactive); in test [20], 99.4% (inactive).

As to `COc1cc2c(c(OC)c1OC)-c1ccc(O)cc1[C@@H](NC(C)=O)CC2`, the growth in [1] was 37.7% (inactive) and 13.8% (inactive); in [2] it was 5.36% (active) and 46.3% (inactive); in [3], 42.7% (inactive) and 1.84% (active); in [4], 37.8% (inactive) and 21.6% (inactive); in test [5], 5.66% (active) and 0.839% (active); in [6], 16.7% (inactive). Further, the growth in [7] is 17% (inactive) and -32.6% (active); in test [8], 14.9% (inactive); in test [9] it was 29.2% (inactive) and 32.5% (inactive); in test [10], -32.6% (active) and -83.8% (active); in [11] it was -21.6% (active) and -35.8% (active); in [12] it was 3.22% (active). For the same compound, the growth was 26.4% (inactive) in test [13]; 9.66% (active) and -7.09% (active) in test [14]; 26.3% (inactive) and 40.5% (inactive) in [15]; 19.5% (inactive) and 21% (inactive) in test [16]; -13.7% (active) and -23.2% (active) in test [17]; 2.98% (active) and -2.84% (active) in test [18]. Besides, the growth was 54.1% (inactive) and 48.7% (inactive) in test [19]; 11.5% (inactive) and 16.8% (inactive) in test [20].

For `O=C1NC(=O)C(=C/C=C/c2ccccc2)C(=O)N1`, the growth in test [1] was -49% (active); in test [2], 62.7% (inactive); in test [3] it was 97% (inactive); in test [4] it was 48.2% (inactive); in test [5], 33.1% (inactive); in test [6], 92.8% (inactive). In addition, the growth in test [7] was 6.24% (active); in [8] it was 80.2% (inactive); in test [9], -25.4% (active); in test [10] it was -47.1% (active); in test [12], 8.24% (active); in test [13], -4.86% (active). The growth in test [14] was 3.87% (active); in test [15] it was -91.5% (active); in [16], 30% (inactive); in test [17] it was 97.8% (inactive); in test [18], 27.4% (inactive); in [19], 38.7% (inactive). For the same compound, the growth in test [20] is -20.5% (active).

As to `CN1C2CCC1[C@@H](COC(=O)c1ccccc1)[C@@H](O)C2` (stereo partly specified), the growth is 108% (inactive) in [1]; 99.6% (inactive) in [2]; 119% (inactive) in test [3]; 99.7% (inactive) in test [4]; 113% (inactive) in test [5]; 69.9% (inactive) in test [6]. The growth in [7] was 64.9% (inactive); in test [8] it was 99.2% (inactive); in test [9], 108% (inactive); in test [10], 129% (inactive); in [11], 112% (inactive); in test [12], 81.3% (inactive). Moreover, the growth in [13] was 129% (inactive); in [14], 103% (inactive); in [16], 108% (inactive); in test [17] it was 112% (inactive); in test [18], 103% (inactive); in test [19], 97.1% (inactive). For the same compound, the growth in test [20] was 100% (inactive).

As for `O=S1(=O)OCCO1`, the growth in test [1] was 96.5% (inactive); in test [2] it was 103% (inactive); in test [3], 95.4% (inactive); in test [4], 103% (inactive); in test [5], 103% (inactive); in test [6], 102% (inactive). Besides, the growth in test [7] was 96.3% (inactive); in test [8], 102% (inactive); in test [9] it was 101% (inactive); in test [10], 106% (inactive); in [11], 104% (inactive); in [12], 99.1% (inactive). Further, the growth was 88.8% (inactive) in test [13]; 103% (inactive) in test [15]; 98.2% (inactive) in test [16]; 98.3% (inactive) in test [17]; 95.1% (inactive) in [18]; 96.7% (inactive) in test [19]. Further, the growth in test [20] was 103% (inactive).

On to `c1ccc(CCN2CCCCC2)nc1`, for which the growth was 103% (inactive) in test [1]; 101% (inactive) in test [2]; 106% (inactive) in test [3]; 95.6% (inactive) in test [4]; 114% (inactive) in test [5]; 91.7% (inactive) in [6]. Also, the growth is 101% (inactive) in test [7]; 95.7% (inactive) in test [8]; 101% (inactive) in test [9]; 106% (inactive) in test [10]; 97.6% (inactive) in [12]; 141% (inactive) in test [13]. Besides, the growth was 97.8% (inactive) in test [14]; 114% (inactive) in [15]; 103% (inactive) in test [16]; 98% (inactive) in test [17]; 102% (inactive) in test [18]; 108% (inactive) in test [19]. Also, in test [20], the growth is 99.5% (inactive).
